Source: ChEMBL document CHEMBL4296182, “CO-ADD screening of NIH NCI Diversity Set V”
For part of these data: Results with a measured potency or affinity are listed apart.

How the values were obtained:
Staphylococcus aureus = assay: Antibacterial activity against Staphylococcus aureus MRSA ATCC 43300 (CO-ADD:GP_020); MIC in CAMBH media using NBS plates, by Resazurin F(560/590); assay type: functional; conditions: Concentration 20 uM, ASSAY_TEST Inhibition of Bacterial Growth, detection method Resazurin, Fluorescence (ex560/em590), MEDIA CAMHB, plate type 384well, CORNING #3640, time 18 hr
Acinetobacter baumannii = assay: Antibacterial activity against Acinetobacter baumannii ATCC 19606 (CO-ADD:GN_034); MIC in CAMBH media using NBS plates, by Resazurin F(560/590); assay type: functional; conditions: Concentration 20 uM, ASSAY_TEST Inhibition of Bacterial Growth, detection method Resazurin, Fluorescence (ex560/em590), MEDIA CAMHB, plate type 384well, CORNING #3640, time 18 hr
Escherichia coli = assay: Antibacterial activity against Escherichia coli ATCC 25922 (CO-ADD:GN_001); MIC in CAMBH media using NBS plates, by Resazurin F(560/590); assay type: functional; conditions: Concentration 20 uM, ASSAY_TEST Inhibition of Bacterial Growth, detection method Resazurin, Fluorescence (ex560/em590), MEDIA CAMHB, plate type 384well, CORNING #3640, time 18 hr
Klebsiella pneumoniae = conditions: Concentration 20 uM; ASSAY_TEST Inhibition of Bacterial Growth; detection method Absorption (OD600); MEDIA CAMHB; plate type 384well; NBS; CORNING #3640; time 18 hr
Candida albicans = conditions: 20 µM
Cryptococcus neoformans = conditions: Concentration 20 uM; ASSAY_TEST Inhibition of Fungal Growth; detection method Resazurin; Absorption (OD600-OD570); plate type 384well; NBS; CORNING #3640

Compound | Inhibition (Staphylococcus aureus) [%] | Inhibition (Acinetobacter baumannii) [%] | Inhibition (Escherichia coli) [%] | Inhibition (Klebsiella pneumoniae) [%] | Inhibition (Candida albicans) [%] | Inhibition (Cryptococcus neoformans) [%]
Cc1cc(N2CCOCC2)nc(N2CCOCC2)n1 | 0.14 | -0.73 | 6.71 | 4.64 | 1.08 | -7.95
Oc1ccc(Cl)nn1 | 1.52 | -4.23 | 4.23 | 8.48 | 0.96 | 1.34
Oc1ccnc(Nc2ccc(Cl)cc2)n1 | 11.15 | -11.5 | 6.59 | -5.88 | 0.12 | -10.08
O=C(O)c1cc(O)ccc1/N=N/c1ccccc1 | 3.85 | -9.66 | 1.52 | 5.36 | 10.2 | -9.07
O=C(O)c1ccccc1C(=O)Nc1ccccc1[N+](=O)[O-] | 3.12 | 5.2 | 12.47 | 12.98 | 4.76 | -12.04
N#Cc1nnn2c1nc(N)c1c(Cl)cccc12 | 11.84 | 9.93 | 2.46 | 14.13 | 1.33 | -4.78
Cc1ccc(S(=O)(=O)N(C)C)cc1[N+](=O)[O-] | -7.75 | -5.08 | -0.42 | 1.49 | 0.81 | -3.84
CCOC(=O)Nc1csnn1 | 13.65 | -5.72 | 13.49 | 14.72 | 5.16 | -5.84
Oc1ccnc2c(Cl)cccc12 | 7.28 | 2.93 | -8.1 | 5.9 | 3.54 | 14.14
NC(=S)NC(=O)c1ccccc1 | 15.19 | -5.77 | 13.89 | 14.46 | 2.89 | -5.13
c1ccc(-n2c3ccccc3c3ccccc32)cc1 | 0.65 | -3.58 | 6.48 | 0.88 | 5.95 | 11.23
COc1cc(O)c(C(=O)/C=C/c2ccccc2)c(OC)c1 [FLAVOKAWAIN B] | 9.23 | 7.33 | 2.45 | 12.32 | 6.59 | -7.74
c1ccc(-c2nnc(-c3ccccn3)[nH]2)nc1 | 12.66 | 11.56 | -1.7 | 7.68 | 4.71 | -5.04
Nc1ccnn1-c1ccccc1 | 7.55 | -6.56 | 2.95 | 26.2 | 2.01 | -2.01
CSc1nc(S)c2[nH]c(S)nc2n1 | 13.61 | -13.83 | 6.32 | 11 | 6.49 | 2.53
CCCNC(=O)c1ccc(Cl)cc1Cl | 12.41 | -15.87 | 4.4 | 8.05 | 0.63 | -4.71
Clc1ccccc1-c1nc2ccccc2[nH]1 | 11.4 | -8.21 | 9.05 | 12.13 | 4.17 | -6.44
N=C(N)NS(=O)(=O)c1ccc(/N=C2/C(=O)Nc3ccccc32)cc1 | 10.79 | 2.06 | 11.61 | 5.69 | -0.17 | -10.75
CCOC(=O)c1cc2c(OC)c(OC)ccc2c2ncc(C#N)c(O)c12 | 2.33 | 4.98 | -22.93 | 0.73 | 5.12 | 44.69
CC(=O)OC1COC(OC(C)=O)CO1 (stereo not given) | -14.46 | -1.98 | -12.48 | 0.6 | -0.61 | 10.42
